PubChem BioAssay (Tox21)
Several values for one entry are separate records, joined by “and”; a condition that tells them apart may be missing. Equal values may be shown once. Results filed as inconclusive are left out. A call without a number means that no potency is given here. The source holds several records for some structures; these can differ, active in one and inactive in another. Activity calls are given as the source filed them. The call rests on the fitted dose curve; in most records, active means well fitted cell-killing curve with a large enough effect in the repeat runs; inconclusive means weak or mixed curves, or effect the other way; inactive means no such curve, though single readings can be large or run the other way.

Experiment: qHTS assay to identify small molecule agonists of the RXR signaling pathway - cell viability counter screen (AID 1159529); further: nearly all actives have a fitted effect of over 50% in size
Details: RXR-alpha-bla HEK293T viability, CellTiter-Glo, 16 h; series mostly up to 76.8 µM; activity change, negative = cytotoxicity: at the top concentration
From the text: National Center for Advancing Translational Sciences [NCATS]
NIH Chemical Genomics Center [NCGC]
U.S. Environmental Protection Agency [EPA]
National Institutes of Environmental Health Sciences [NIEHS]
National Toxicology Program [NTP]
U.S. Food and Drug Administration [FDA]
The Retinoid X receptor (RXR), a nuclear hormone receptor expressed in liver, spleen, placenta, epidermis, central nervous system. These receptors are able to form homo and heterodimers with other nuclear receptors and due to this heterodimerizing ability, RXR functions as master regulators producing diverse physiological effects. Three subtypes of RXR exist; alpha, beta and gamma. Retinoid X receptor alpha (RXR-alpha) has potential roles in metabolic signaling pathways, skin alopecia, dermal cysts, cardiac development, insulin sensitization etc. Therefore screening environmental chemicals on RXR-alpha signaling can be used for the studies focused on such therapeutic applications. For quantification of RXR-alpha ligands signaling, GeneBLAzer RXR alpha-UAS-bla HEK 293T (Life Technologies, Carlsbad, CA) cells containing a beta-lactamase reporter-gene under control of Retinoid X receptor-alpha response element were used to screen Tox21 10K library. The cytotoxicity of the Tox21 compound library against the RXR-alpha HEK 293T cell line was tested in parallel by measuring cell viability using CellTiter-Glo assay (Promega Corporation, Madison, WI) in the same wells.
Tox21 Assay Protocol Summary:
RXR-alpha HEK 293T cells were dispensed at 2,000 cells/6 uL of assay medium containing 2% charcoal-stripped FBS using a Multidrop Combi (ThermoFisher Scientific, Waltham, MA) dispenser. The assay was performed in black wall/clear-bottom 1536-well plates (Greiner Bio-One North America Inc. Monroe, NC). Tetraoctyl ammonium bromide was used as a positive control in the cytotoxicity screen. After the assay plates were incubated at 37 C and 5% CO2 for 5 hr, 23 nL of compounds dissolved in DMSO, positive control or DMSO only were transferred to the assay plate by a Pintool station (Kalypsys, San Diego, CA). The assay plates were incubated at 37 C and 5% CO2 for 16 hr. One uL of LiveBLAzer B/G FRET substrate (Life Technologies) was added using a Flying Reagent Dispenser (FRD) (Aurora Discovery, San Diego, CA) and the plates were incubated at room temperature for 2 hr. Fluorescence intensity (405 nm excitation, 460/530 nm emission) was measured using an Envision plate reader (PerkinElmer, Shelton, CT). For cytotoxicity, 4 uL/well of CellTiter-Glo reagent was added into the assay plates using an FRD. After 30 min incubation at room temperature, the luminescence intensity was measured using a ViewLux plate reader (PerkinElmer).
Potency means the concentration at half of the fitted maximal effect.

SMILES	Potency	activity change, negative = cytotoxicity
CC(C)Nc1nc(Cl)nc(NC(C)C)n1	inactive	–
O=[N+]([O-])c1ccc(Cl)c([N+](=O)[O-])c1	24.9 µM (active) and 24.5 µM (active)	–
C[N+](C)(C)CC(=O)O	inactive	–
CCNCC	inactive	–
CC[n+]1c(-c2ccccc2)c2cc(N)ccc2c2ccc(N)cc21	inactive	–
CCCCCCCCCc1ccc(O)cc1	55.5 µM (active)	–
C=C(C)C#N	inactive	–
NN=C(N)N	inactive	–
CCOS(=O)(=O)OCC	–	-13.4% (inactive)
CC(C)CON=O	inactive	–
O=NN1CCOCC1	inactive	–
CNC(=O)Oc1cccc2c1OC(C)(C)C2	inactive	–
CNC(=S)S	inactive	–
O=S(=O)(O)C(F)(F)C(F)(F)C(F)(F)C(F)(F)C(F)(F)C(F)(F)C(F)(F)C(F)(F)F	inactive and 19.5 µM (active)	–
CCC1(c2ccc(N)cc2)CCC(=O)NC1=O (stereo not given)	inactive	–
COP(=S)(OC)Oc1ccc(S(=O)(=O)N(C)C)cc1	–	-6.51% (inactive)
Cc1ccc([N+](=O)[O-])cc1	inactive	–
CC(C)=CC1C(C(=O)OCc2cccc(Oc3ccccc3)c2)C1(C)C (stereo not given)	inactive	–
C[C@]12CC[C@H]3[C@@H](CCC4=CC(=O)CC[C@@H]43)[C@@H]1CC[C@@H]2O	inactive	–
N#Cc1c(Cl)c(Cl)c(Cl)c(C#N)c1Cl	6.05 µM (active) and 4.9 µM (active)	–

SMILES	Potency	activity change, negative = cytotoxicity
N#CC(c1ccccc1)c1ccccc1	inactive	–
C[N+](C)(C)CC(=O)[O-]	inactive	–
Cn1c(-c2ccccc2)cc(-c2ccccc2)[n+]1C	inactive	–
COc1ccc(O)c(C(C)(C)C)c1	–	-15.2% (inactive)
CCOP(=S)(OCC)SCSC(C)(C)C	inactive	–
CCC[CH2][Sn]([Cl])([CH2]CCC)[CH2]CCC	1.1 µM (active)	–
COC(=O)Nc1nc2ccccc2[nH]1	inactive	–
CC(O)CN(CC(C)O)CC(C)O (stereo not given)	inactive	–
CCCCCCCCCCCCCl	inactive	–
CCCCSP(=O)(SCCCC)SCCCC	inactive	–
CC(C)(c1ccc(OCC2CO2)cc1)c1ccc(OCC2CO2)cc1 (stereo not given)	49.6 µM (active) and inactive	–
C=CC(=O)OCC(CC)(COC(=O)C=C)COC(=O)C=C	15.9 µM (active) and 21.9 µM (active)	–
CCN(CC)C(=O)C(C)Oc1cccc2ccccc12 (stereo not given)	inactive	–
[CH3][Sn]([Cl])([Cl])[Cl]	inactive	–
O=C1C(Cl)=C(Cl)C(=O)c2ccccc21	12.3 µM (active) and 17.4 µM (active)	–
ClCc1ccccn1	inactive	–
CC(C)COC(=O)c1ccccc1C(=O)OCC(C)C	inactive	–
Cl	inactive	–
CCCCOC(=O)COC(=O)c1ccccc1C(=O)OCCCC	inactive	–
C[N+](C)(C)C	inactive	–
